Reference: PubChem BioAssay (NCATS)
Several values for one entry are separate records, joined by “and”; a condition that tells them apart may be missing. Identical values can stand only once. Results filed as inconclusive are left out. Activity calls are given as the source filed them. Unless noted, calls follow the shape of the dose curve; as a rule, active = well fitted curve in the direction sought with a large enough effect; inconclusive = small, poorly fitted or top-dose-only effect, or another doubt; inactive = no such curve, though single readings can be large; an effect the other way counts as inactive or inconclusive.

Key:
[1] = molecular target: Lysosomal acid glucosylceramidase (Homo sapiens) (UniProt P04062); experiment: Glucocerebrosidase-p2 (AID 348; in the data active = potency below about 10 µM; also: potency is read from the fitted curve at half-maximal effect); conditions: purified GBA, blue fluorogenic substrate, 40 min
In short: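 Normal human glucocerebrosidase (0.2 nM) with blue fluorogenic substrate (80 uM final) in citrate/phosphate pH 5.9 with 10mM sodium taurocholate, 0.01% tween-20; 40 min RT, NaOH/glycine stop; fluorescence Ex 365/Em 440; AC50 from a titration from 0.6 nM upwards.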

[2] = AP1 Signaling Pathway (AID 357; active = well fitted curve in either direction with a large enough effect, not every such curve was filed as active;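 also: ME-180 reporter cells stimulated with EGF at its EC50 level; % is scaled to controls: 0 for no effect and ±100 for the full control effect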); conditions: ME-180 AP-1-bla reporter, EGF-induced, beta-lactamase ratio, 5 h
In short: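 First, ME-180 AP-1-bla cells were cultured overnight at 37 °C in low-serum Opti-MEM. Next, titrated compounds with EC50 EGF were incubated 5 hours. Finally, CCF4 was added for 2.5 hours and the 460/530 nm ratio recorded.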

[3] = NFAT Signaling Pathway (AID 444; active = well fitted curve in either direction with a large enough effect, not every such curve was filed as active;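 also: carbachol stimulus at about its EC50 of 1 µM final; % is scaled to controls: 0 for no effect and ±100 for the full control effect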); conditions: Jurkat NFAT-bla M1, carbachol, beta-lactamase ratio, 5 h
In short: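 Read-out: CCF4 FRET ratio (460 nm/530 nm) after 1 h RT dye loading, used for %activity and AC50 from titration series. Cells: Jurkat NFAT-β-lactamase/M1 line, treated with compound plus 1 uM carbachol for 5 h, 37 °C.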

[4] = Stat Signaling Pathway (AID 446; active = well fitted curve in either direction with a large enough effect, not every such curve was filed as active;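 also: ME-180 cervical cancer cells given 40 pM IL-6 alongside compound; SIE-controlled beta-lactamase reporter measured as 460/530 nm FRET emission ratio; % is scaled to controls: 0 for no effect and ±100 for the full control effect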); conditions: ME-180 (cervical carcinoma) SIE beta-lactamase reporter, IL-6 stimulated, 5 h
In short: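 Emission at 460 and 530 nm (excitation 405 nm) reports SIE-controlled beta-lactamase in ME-180 cells. Cells received compound with 40 pM IL-6 for 5 hrs at 37 C; data scaled between 300 pM IL-6 and 125 nM JAK-inhibitor controls.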

[5] = molecular target: Mitogen-activated protein kinase 10 (Mus musculus) (UniProt Q61831); experiment: JNK3 AlphaScreen Assay (AID 530; active = well fitted curve in either direction with a large enough effect, not every such curve was filed as active;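 also: kinase came from lysate of stimulated human HepG2 cells; signal reports phosphorylation of biotinylated GST-cJun 1-79 at Ser73 with 10 µM ATP; % is scaled to controls: 0 for no effect and ±100 for the full control effect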); conditions: JNK3 lysate, c-Jun phosphorylation; series mostly up to 57.1 µM
In short: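 qHTS titrations with 15 min compound pre-incubation before adding ATP (10 uM final). Read-out: AlphaScreen of Ser73-phosphorylated biotin-GST-cJun using HepG2 lysate JNK3 activated by IL-1β and TNFα.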

[6] = molecular target: 3',5'-cyclic-AMP phosphodiesterase 4B (Homo sapiens) (UniProt Q07343); experiment: qHTS Assay for Inhibitors of PDE-IV (AID 607; active = well fitted activation curve with a large enough effect in the main read-out, with a control signal flat, not every such curve was filed as active; also: % of control where 0% means no effect); conditions: HEK293 ACTOne CNG channel cells, membrane potential fluorescence; series mostly up to 22.9 µM
In short: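 The readout is membrane depolarisation from a cAMP-sensing CNG channel, detected with a potential dye at ex 535/em 590. Cells were HEK293-derived (endogenous PDE-IV) at 1000 cells/well, titrated up to 22.9 uM final.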

[7] = molecular target: ATP-dependent 6-phosphofructokinase (Trypanosoma brucei brucei) (UniProt O15648); experiment: qHTS Assay to Find Inhibitors of T. brucei phosphofructokinase: hit validation (AID 492961); conditions: T. brucei PFK, ADP-Glo luminescence; series mostly up to 51.4 µM
In short: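 In this biochemical qHTS validation, titrated compounds were tested against 1.25 nM PFK with 0.1 mM ATP and 0.5 mM F6P. Percent activity came from controls lacking or containing enzyme.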

[8] = molecular target: Ubiquitin carboxyl-terminal hydrolase 1 (Homo sapiens) (UniProt O94782); experiment: Inhibitors of USP1/UAF1: Pilot qHTS (AID 504865); conditions: purified USP1/UAF1, Ub-rhodamine cleavage fluorescence; series mostly up to 114 µM;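 also: rhodamine fluorescence freed from ubiquitin-rhodamine substrate followed over time; top concentration of the series differs between compounds; % is scaled to controls: 0 for no effect and ±100 for the full control effect; nearly all actives have a fitted effect of over 35% in size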
In short: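 Kinetic fluorescence assay: 1nM USP1/UAF1, 15 min compound preincubation, then 150nM Ub-Rho; 480/540 nm.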

[9] = molecular target: DNA dC->dU-editing enzyme APOBEC-3G (Homo sapiens) (UniProt Q9HC16); experiment: qHTS for inhibitors of Vif-A3G interactions: Validation (AID 588379); conditions: Vif-A3G protein interaction assay; series mostly up to 46.1 µM; also: 0% is about no effect
In short: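 Yellow fluorescence (Ex 488, Em 500-530) of Vif-coexpressing HeLa A3G-eYFP cells, scanned by Acumen cytometer, reports blocked A3G degradation. Cells plated at 700/well overnight at 37 deg C before compound addition, then a further overnight compound incubation at 37 deg C.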

[10] = molecular target: Luciferin 4-monooxygenase (Photinus pyralis) (UniProt P08659); experiment: Biochemical firefly luciferase enzyme assay for NPC (AID 624030);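 also: purified P. pyralis luciferase at 10 nM with luciferin and ATP substrate; 0% = DMSO and -100% = full luciferase inhibition by PTC124 control; nearly all actives have a fitted effect of over 70% in size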; conditions: purified P. pyralis luciferase, luminescence, 5 min; series mostly up to 58.6 µM
In short: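 Direct inhibition of firefly luciferase enzyme (10 nM final, 50 mM Tris Acetate) assessed by luminescence within 5 minutes. Percent activity scaled between DMSO and PTC124 positive control, with concentration-effect curves classified by fit quality and response.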

[11] = S16 Schwann cell viability assay (CellTiter-Glo assay) (AID 624031); conditions: S16 rat Schwann cells viability, 24 h; series mostly up to 57.5 µM;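 also: cellular ATP luminescence as a viability measure; plate controls were DMSO-treated cells for no effect and cell-free wells for full effect; nearly all actives have a fitted effect of over 70% in size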
In short: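 Native S16 rat Schwann cells in DMEM/10% FBS without phenol red were incubated overnight, then exposed to compounds for 24 h at 37 °C/5% CO2. Viability was read as ATP luminescence (CellTiter-Glo), normalized to no-cell wells and DMSO (0%).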

[12] = S16 Schwann cell PMP22 intronic element firefly luciferase assay (AID 624032); conditions: S16 rat Schwann cells, PMP22 element FLuc, 24 h; series mostly up to 57.5 µM;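 also: plate controls were DMSO for no effect and PTC124 positive control mean for full effect; nearly all actives have a fitted effect of over 30% in size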
In short: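 Luciferase reporter of PMP22 intronic-element expression in stably transfected S16 rat Schwann cells, read by ONE-Glo luminescence after 24 h compound exposure at 37 C. Activity scaled between DMSO (0%) and positive-control PTC124; concentration-effect curves quality-classified.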

[13] = S16 Schwann cell PMP22 intronic element beta-lactamase assay (AID 624044; calls by dose curve;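 also: 0% = DMSO and -100% = potassium clavulanate positive control; nearly all actives have a fitted effect of over 15% in size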); conditions: S16 rat Schwann cells, PMP22 element beta-lactamase FRET, 24 h; series mostly up to 38.3 µM
In short: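 Beta-lactamase reporter under a PMP22 intronic regulatory element in stable S16 rat Schwann cells; 24 h compound exposure. 460 nm blue signal normalized between DMSO (0%) and potassium clavulanate, with 535 nm FRET tracking viability; curves classed by r2 and response.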

[14] = test system: Zika virus NS2B-NS3 protease; experiment: Primary screen GU AMC qHTS for Zika virus inhibitors (AID 1347154); conditions: Zika NS2B-NS3 unlinked protease, AMC fluorogenic substrate; series mostly up to 54.1 µM;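 also: 0% = no-inhibitor control and -100% = no-enzyme control; nearly all actives have a fitted effect of over 70% in size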
In short: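 Fluorogenic AMC-substrate cleavage by noncovalent NS2B-NS3 protease complex (25 nM, pH 8.0 Tris buffer with Tween 20) followed for 15 minutes at room temperature (~20% conversion). Percent inhibition from ex340/em450 signal change, fitted by 4-parameter Hill equation.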

[15] = Primary qHTS for small molecule stabilizers of the endoplasmic reticulum resident proteome: Secreted ER Calcium Modulated Protein (SERCaMP) assay (AID 1508630); conditions: SH-SY5Y GLuc-SERCaMP (Gaussia luciferase released on ER calcium loss) secretion, thapsigargin, luminescence; series mostly up to 38.4 µM; also: % is scaled to controls: 0 for no effect and ±100 for the full control effect
In short: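 The SH-SY5Y reporter protocol was run at 3 concentrations up to 38.3 uM (primary) or 11 concentrations (follow-up): 16 h compound, 100 nM thapsigargin for 4 h, then extracellular luciferase luminescence.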

[16] = qHTS profiling for inhibitors of Plasmodium falciparum proliferation (AID 504749);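 also: 0% = DMSO vehicle and full inhibition = artemisinin control; nearly all actives have a fitted effect of over 60% in size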; conditions: P. falciparum in erythrocytes, SYBR Green DNA, 72 h, at 28.7 µM (top of the series)
In short: (§1)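 SYBR Green fluorescence of parasite DNA, read after lysis and overnight dark incubation, measured growth over 72 h in erythrocyte culture at 0.3% parasitemia and 2.5% hematocrit. Data normalised to DMSO and 0.29 uM artemisinin, with plate-drift correction.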

3D7 = experiment: as above; conditions: P. falciparum in erythrocytes, SYBR Green DNA, 72 h; series mostly up to 28.7 µM
In short: as §1

7G8 = experiment: as above; conditions: P. falciparum in erythrocytes, SYBR Green DNA, 72 h; series mostly up to 28.7 µM
In short: as §1

AA1029 = experiment: as above; conditions: P. falciparum in erythrocytes, SYBR Green DNA, 72 h; series mostly up to 28.7 µM
In short: as §1

AS120 = experiment: as above; conditions: P. falciparum in erythrocytes, SYBR Green DNA, 72 h; series mostly up to 28.7 µM
In short: as §1

ATS189 = experiment: as above; conditions: P. falciparum in erythrocytes, SYBR Green DNA, 72 h; series mostly up to 28.7 µM
In short: as §1

ATS95 = experiment: as above; conditions: P. falciparum in erythrocytes, SYBR Green DNA, 72 h; series mostly up to 28.7 µM
In short: as §1

C2A = experiment: as above; conditions: P. falciparum in erythrocytes, SYBR Green DNA, 72 h; series mostly up to 28.7 µM
In short: as §1

CP185 = experiment: as above; conditions: P. falciparum in erythrocytes, SYBR Green DNA, 72 h; series mostly up to 28.7 µM
In short: as §1

CP191 = experiment: as above; conditions: P. falciparum in erythrocytes, SYBR Green DNA, 72 h; series mostly up to 28.7 µM
In short: as §1

CP192 = experiment: as above; conditions: P. falciparum in erythrocytes, SYBR Green DNA, 72 h; series mostly up to 28.7 µM
In short: as §1

CP194 = experiment: as above; conditions: P. falciparum in erythrocytes, SYBR Green DNA, 72 h; series mostly up to 28.7 µM
In short: as §1

CP201 = experiment: as above; conditions: P. falciparum in erythrocytes, SYBR Green DNA, 72 h; series mostly up to 28.7 µM
In short: as §1

CP203 = experiment: as above; conditions: P. falciparum in erythrocytes, SYBR Green DNA, 72 h; series mostly up to 28.7 µM
In short: as §1

CP211 = experiment: as above; conditions: P. falciparum in erythrocytes, SYBR Green DNA, 72 h; series mostly up to 28.7 µM
In short: as §1

CP215 = experiment: as above; conditions: P. falciparum in erythrocytes, SYBR Green DNA, 72 h; series mostly up to 28.7 µM
In short: as §1

CP217 = experiment: as above; conditions: P. falciparum in erythrocytes, SYBR Green DNA, 72 h; series mostly up to 28.7 µM
In short: as §1

CP237 = experiment: as above; conditions: P. falciparum in erythrocytes, SYBR Green DNA, 72 h; series mostly up to 28.7 µM
In short: as §1

CP238 = experiment: as above; conditions: P. falciparum in erythrocytes, SYBR Green DNA, 72 h; series mostly up to 28.7 µM
In short: as §1

CP247 = experiment: as above; conditions: P. falciparum in erythrocytes, SYBR Green DNA, 72 h; series mostly up to 28.7 µM
In short: as §1

Chain of 3',5'-cyclic-AMP phosphodiesterase 4B (Homo sapiens) (Q07343 whole entry, looked up): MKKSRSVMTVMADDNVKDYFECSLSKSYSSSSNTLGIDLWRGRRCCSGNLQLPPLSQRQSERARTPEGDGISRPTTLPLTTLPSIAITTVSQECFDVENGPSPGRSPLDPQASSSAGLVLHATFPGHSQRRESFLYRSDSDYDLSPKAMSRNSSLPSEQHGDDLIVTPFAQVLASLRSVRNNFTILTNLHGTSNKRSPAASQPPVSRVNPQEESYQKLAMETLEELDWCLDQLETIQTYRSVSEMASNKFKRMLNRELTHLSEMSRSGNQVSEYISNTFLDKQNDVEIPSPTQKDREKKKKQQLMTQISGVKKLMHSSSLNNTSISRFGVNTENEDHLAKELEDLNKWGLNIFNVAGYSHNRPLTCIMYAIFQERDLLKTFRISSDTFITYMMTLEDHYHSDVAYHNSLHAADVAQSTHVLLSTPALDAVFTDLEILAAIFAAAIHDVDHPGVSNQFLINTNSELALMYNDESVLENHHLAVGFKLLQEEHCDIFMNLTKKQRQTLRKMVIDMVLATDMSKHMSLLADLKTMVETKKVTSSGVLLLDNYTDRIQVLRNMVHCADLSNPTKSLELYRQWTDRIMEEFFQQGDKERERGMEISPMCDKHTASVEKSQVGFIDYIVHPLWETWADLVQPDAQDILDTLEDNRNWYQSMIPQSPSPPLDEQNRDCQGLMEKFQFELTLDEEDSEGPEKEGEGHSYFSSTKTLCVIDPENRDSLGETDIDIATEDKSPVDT
Chain of Ubiquitin carboxyl-terminal hydrolase 1 (Homo sapiens) (O94782 whole entry, looked up): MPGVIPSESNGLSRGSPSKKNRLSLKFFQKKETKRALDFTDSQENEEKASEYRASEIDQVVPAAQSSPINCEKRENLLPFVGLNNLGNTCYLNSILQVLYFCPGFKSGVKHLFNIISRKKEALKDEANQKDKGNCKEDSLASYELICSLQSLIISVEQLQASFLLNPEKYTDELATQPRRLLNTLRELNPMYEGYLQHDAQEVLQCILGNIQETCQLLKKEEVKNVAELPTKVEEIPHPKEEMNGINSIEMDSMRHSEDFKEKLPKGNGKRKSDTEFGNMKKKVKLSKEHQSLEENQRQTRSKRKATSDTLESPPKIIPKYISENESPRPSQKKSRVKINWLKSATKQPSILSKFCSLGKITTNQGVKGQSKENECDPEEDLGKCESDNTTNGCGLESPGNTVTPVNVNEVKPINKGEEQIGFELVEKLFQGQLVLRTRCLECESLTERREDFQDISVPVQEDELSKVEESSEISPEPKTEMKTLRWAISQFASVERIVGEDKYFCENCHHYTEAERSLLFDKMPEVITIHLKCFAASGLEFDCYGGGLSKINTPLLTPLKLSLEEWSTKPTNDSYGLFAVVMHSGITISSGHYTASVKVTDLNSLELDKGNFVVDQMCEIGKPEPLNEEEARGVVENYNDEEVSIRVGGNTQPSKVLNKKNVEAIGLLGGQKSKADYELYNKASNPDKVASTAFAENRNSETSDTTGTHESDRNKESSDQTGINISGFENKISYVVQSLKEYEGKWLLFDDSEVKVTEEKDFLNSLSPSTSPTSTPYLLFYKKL
Chain of DNA dC->dU-editing enzyme APOBEC-3G (Homo sapiens) (Q9HC16 whole entry, looked up): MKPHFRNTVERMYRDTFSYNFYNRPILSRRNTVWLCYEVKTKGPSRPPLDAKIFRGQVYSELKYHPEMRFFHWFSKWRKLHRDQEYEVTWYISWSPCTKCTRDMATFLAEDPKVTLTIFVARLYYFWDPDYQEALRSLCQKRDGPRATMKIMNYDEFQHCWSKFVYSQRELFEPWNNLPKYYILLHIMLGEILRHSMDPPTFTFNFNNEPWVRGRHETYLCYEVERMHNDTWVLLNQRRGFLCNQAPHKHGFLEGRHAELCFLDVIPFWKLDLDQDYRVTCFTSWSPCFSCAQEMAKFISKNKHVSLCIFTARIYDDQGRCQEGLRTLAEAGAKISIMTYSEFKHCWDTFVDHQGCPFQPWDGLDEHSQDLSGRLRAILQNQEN
Chain of ATP-dependent 6-phosphofructokinase (Trypanosoma brucei brucei) (O15648 whole entry, looked up): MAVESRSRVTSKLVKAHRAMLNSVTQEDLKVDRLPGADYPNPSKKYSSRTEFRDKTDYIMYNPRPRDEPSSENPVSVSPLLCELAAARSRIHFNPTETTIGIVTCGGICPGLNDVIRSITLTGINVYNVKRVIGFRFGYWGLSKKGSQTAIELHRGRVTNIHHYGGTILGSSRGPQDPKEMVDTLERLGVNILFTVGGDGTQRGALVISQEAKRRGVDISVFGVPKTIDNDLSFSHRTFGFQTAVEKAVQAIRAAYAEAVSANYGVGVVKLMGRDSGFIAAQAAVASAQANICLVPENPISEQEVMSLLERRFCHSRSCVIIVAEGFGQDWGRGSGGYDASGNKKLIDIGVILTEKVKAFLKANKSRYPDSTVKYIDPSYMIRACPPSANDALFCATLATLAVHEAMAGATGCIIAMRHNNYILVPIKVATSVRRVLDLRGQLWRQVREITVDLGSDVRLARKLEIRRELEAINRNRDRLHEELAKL
Chain of Luciferin 4-monooxygenase (Photinus pyralis) (P08659 whole entry, looked up): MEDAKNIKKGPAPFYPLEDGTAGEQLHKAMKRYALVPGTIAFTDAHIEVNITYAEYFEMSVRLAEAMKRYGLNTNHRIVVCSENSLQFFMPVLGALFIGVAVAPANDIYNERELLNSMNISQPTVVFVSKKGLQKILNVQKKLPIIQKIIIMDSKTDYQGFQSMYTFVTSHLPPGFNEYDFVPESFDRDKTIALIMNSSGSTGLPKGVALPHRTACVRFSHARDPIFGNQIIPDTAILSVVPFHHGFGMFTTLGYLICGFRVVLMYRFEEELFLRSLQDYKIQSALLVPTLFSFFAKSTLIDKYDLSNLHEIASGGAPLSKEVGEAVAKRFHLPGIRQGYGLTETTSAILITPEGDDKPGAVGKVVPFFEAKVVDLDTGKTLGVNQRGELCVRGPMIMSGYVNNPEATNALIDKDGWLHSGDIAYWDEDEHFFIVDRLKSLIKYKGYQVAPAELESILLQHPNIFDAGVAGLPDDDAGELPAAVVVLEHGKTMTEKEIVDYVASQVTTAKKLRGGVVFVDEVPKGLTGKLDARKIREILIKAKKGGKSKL
Chain of Lysosomal acid glucosylceramidase (Homo sapiens) (P04062 whole entry, looked up): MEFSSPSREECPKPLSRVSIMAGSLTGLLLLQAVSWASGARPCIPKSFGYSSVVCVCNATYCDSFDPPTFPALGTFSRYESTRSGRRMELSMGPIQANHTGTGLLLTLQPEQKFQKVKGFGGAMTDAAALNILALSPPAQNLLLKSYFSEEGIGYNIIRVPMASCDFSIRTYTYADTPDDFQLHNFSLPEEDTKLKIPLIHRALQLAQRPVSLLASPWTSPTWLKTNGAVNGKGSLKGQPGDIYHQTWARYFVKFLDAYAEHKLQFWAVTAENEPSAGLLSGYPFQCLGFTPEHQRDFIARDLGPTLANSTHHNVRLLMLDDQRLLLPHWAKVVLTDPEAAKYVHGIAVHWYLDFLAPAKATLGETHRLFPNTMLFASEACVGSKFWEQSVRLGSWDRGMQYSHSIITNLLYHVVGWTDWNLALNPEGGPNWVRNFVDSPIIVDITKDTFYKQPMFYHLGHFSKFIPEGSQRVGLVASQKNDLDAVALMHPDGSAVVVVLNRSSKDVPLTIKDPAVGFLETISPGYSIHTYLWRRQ

COC(=O)[C@@H]1[C@@H]2C[C@H]3c4[nH]c5ccccc5c4CCN3C[C@@H]2CC[C@@H]1O
inactive: Potency [1] > 11.4 µM | activity change, negative = inhibition ([2]; at 7.69 µM (top of the series)) -0.0828% | activity change, negative = inhibition ([2]; at 17.2 µM (top of the series)) 0.544% and 5.73% and 0.793% | activity change, negative = inhibition ([3]; at 7.69 µM (top of the series)) -0.996% | activity change, negative = inhibition ([3]; at 17.2 µM (top of the series)) -15% and 0.703% and 5.17% | activity, negative = inhibition ([4]; at 7.69 µM (top of the series)) 0.353% | activity, negative = inhibition ([4]; at 17.2 µM (top of the series)) 5.5% and -1.53% and 0.108% | Potency [5] | Potency [6] | outcome [7] | Potency [8] | Potency [9] | Potency [10] | outcome [11] | Potency [12] | Potency [13] | Potency [14] | Potency [15] | activity, negative = inhibition ([16]; parasite line A) 13.9% | activity, negative = inhibition ([16]; parasite line B) -2.77% | Potency (3D7) | Potency (7G8) | Potency (AA1029) | Potency (AS120) | Potency (ATS189) | Potency (ATS95) | Potency (C2A) | Potency (CP185) | Potency (CP191) | Potency (CP192) | Potency (CP194) | Potency (CP201) | Potency (CP203) | Potency (CP211) | Potency (CP215) | Potency (CP217) | Potency (CP237) | Potency (CP238) | Potency (CP247)
